# Screen size: about 330,000 compounds; about 100 (0.03%) were called active. Inconclusive results (about 1%) are left out. What follows is part of a selection rich in actives, with near analogues and random picks from the rest. Where a call stands in place of a potency, no number is given. Unmarked numbers belong to inactive results. The call rests on the fitted dose curve; in most records, active means well fitted inhibition curve with a large enough effect; inconclusive means small, poorly fitted or top-dose-only effect; inactive means flat fitted curve, though single readings scatter.
# Tested on: Chaperonin Mm-Cpn (Methanococcus maripaludis)
# Test: Inhibitors of TCP-1 ring complex (TRiC) of Methanococcus maripaludis (MmCpn): qHTS; further: nearly all actives have a fitted effect of over 80% in size;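 on potency: enzyme at 25 nM with ATP substrate at 10 µM during the reaction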
# Conditions: purified Mm-Cpn ATPase, ADP Transcreener TR-FRET; series mostly up to 76.9 µM
# Text: The eukaryotic chaperonin TRiC (for TCP-1 ring complex) is an essential and conserved chaperone required for the folding and activation of 10-15% of the proteins encoded by the human genome. […] The TRiC complex consist of two stacked 7-9 membered rings, each containing a central cavity. Substrates are folded within the cavity in an ATP-dependent manner. TRiC is a complex of eight different, essential proteins. As each of the genes encoding the eight subunits is essential for cell viability and no protocol has been developed to over-express this enzyme to high levels. That is why several groups studying the TRiC chaperonin have turned to the archaeal homolog of TRiC, Methanococcus maripaludis (Mm-CPN), and have used this enzyme as a model system for the study of the type II chaperonin family. Small molecule inhibitors of the Mm-CPN enzyme would be extremely useful to study the mechanism of chaperonin activity. Importantly, TRiC and Mm-CPN both require ATP hydrolysis for function. Furthermore, the ATP binding sites are highly conserved among these type II chaperonins. This provides us with an easy, well tested and straightforward assay to identify inhibitors of chaperonin activity. The Mm-CPN assay was developed in 1536-well plate format using the HTRF Transcreener ADP assay kit (Cisbio, Bedford, MA). This assay applied the time resolved fluorescence resonance energy transfer (TR-FRET) principle. ATP in the presence of Mm-CPN is converted to ADP + Pi. An antibody labeled with Eu3+-Cryptate specific and bound to ADP labeled with […] (d2) competes with the unlabeled ADP generated by Mm-CPN. The resulting TR-FRET signal is inversely proportional to the concentration of ADP in the sample. In this assay a reduction in TR-FRET signal is observed with ATP turnover. NIH Chemical Genomics Center [NCGC] NIH Molecular Libraries Probe Centers Network [MLPCN] MLPCN Grant: DA030554-01A1 Assay Submitter (PI): Judith Frydman, Stanford University
# Purified Mm-CPN was supplied by the laboratory of Dr. Judith Frydman. Protein samples were stored at -80C as single use aliquots. Protein was thawed in ambient temperature water bath and placed on ice once thawed. Buffer was prepared fresh day of screen. The buffer composition below was used to prepare the working solution of the Mm-CPN protein and ATP substrate. The buffer is comprised of 30 mM TRIS pH 7.4, 100mM KCl, 5mM MgCl2, and 1mM DTT. A final concentration of 25nM Mm-CPN and 10uM ATP per well were used in the screen. Instructions according to the manufacturer were followed for the ADP Transcreener kit. Used 1536 well Greiner white, medium binding (MB), solid bottom plates. Plates were read on the PerkinElmer EnVision plate reader using Excitation = 320 nm and Emission = […], 665 nm. Protocol- 1.Dispense 1.5ul per well of working [Mm-CPN] = 50nM (or 75 ng / well) 2.Spin plate at 1000 rpm for 30 seconds 3.23nl of compound transferred per well 4.Incubate at 37degC for 10 minutes 5.Dispense 1.5ul per well of working [ATP] = 20uM 6.Incubate at 37degC for 30 minutes 7.Dispense 3ul per well of Anti-ADP Cryptate / ADP-d2 mix (prepared as instructed by Cisbio) 8.Incubate at ambient for 30 minutes 9.Read using EnVision
# Potency means the concentration at half of the fitted maximal effect.
Structure (SMILES),Potency,"activity, negative = inhibition"
COc1cccc(NS(=O)(=O)c2ccc(-c3coc(C)n3)cc2)c1,inactive,–
O=C(CSc1nnc(CN2CCCC2)n1-c1ccc(F)cc1)c1ccc2c(c1)OCO2,inactive,–
COc1cccc(N2CC(C(=O)NCc3n[nH]c(=O)c4ccccc34)CC2=O)c1 (centres undefined),inactive,–
CC(=O)c1cn(CCCCCCCCCCn2cc(C(C)=O)c(=O)[nH]c2=O)c(=O)[nH]c1=O,inactive,–
CSCCC(NC(=O)c1ccccc1)C(=O)N1CCN(Cc2ccc(Cl)cc2)CC1 (centres undefined),inactive,–
O=C(CCC(=O)Nc1ccccc1)N/N=C/c1ccccc1F,inactive,–
Cc1cc(S(=O)(=O)NCc2ccccn2)c(Cl)cc1Cl,inactive,–
Cn1c(=O)c([N+](=O)[O-])c(Oc2ccccc2)c2ccccc21,inactive,–
Nc1ccccc1C(=O)NC1CCCCNC1=O (centres undefined),inactive,–
CCn1c(=O)c(=O)n(CC)c2cc(N3CCCCC3)c(NC(=O)c3ccc(Cl)cc3)cc21,inactive,–
COCCn1c(SCC(=O)N2CCCCCC2)nc2c(c1=O)SCC2,inactive,–
Cc1cccc(C(=O)Nc2ccc(Oc3cnccn3)cc2)c1,inactive,–
Cc1nn(-c2ccccc2)nc1C(=O)OCC(=O)N1CCCCC1C (centres undefined),inactive,–
c1ccc(-c2nnc3n2NC(c2ccc4c(c2)OCO4)S3)cc1 (centres undefined),inactive,–
O=S1(=O)C=C(SCCN2CCCC2)c2ccccc21,inactive,–
CCOC(=O)CN1C(=O)N[C@@H](c2ccc(Br)cc2)C(C(C)=O)=C1C,inactive,–
CCC1SC(CC)C(=O)N(CC(=O)NC2CCCCC2)C1=O (centres undefined),inactive,–
Cc1ccc(NC(=O)Nc2cccnc2)cc1,inactive,–
CCCCOP(=O)(c1ccc(N(C)C)cc1)C(O)c1cc(OC)ccc1OC (centres undefined),inactive,–
CC(=O)Nc1ccc(S(=O)(=O)N2CCN(S(=O)(=O)c3cccs3)CC2)cc1,inactive,–
O=C(CCNC(=O)c1ccc([N+](=O)[O-])cc1)NC1CCCCC1,inactive,–
Cc1ccc(-n2nc(C)c(C(=O)O)c2-n2cccc2)cc1,inactive,–
Cc1nc(COc2cccc(Cl)c2)sc1C(=O)/C=C/N(C)C,inactive,–
CCOc1ccc(NC(=O)CN(C)C(=O)CSc2ccccc2)cc1OCC,inactive,–
FC(F)(F)c1ccc(CN2C[C@@H]3C(c4ccccc4)C4(c5ccccc5)CC3(C4)[C@H]2c2ccccc2)cc1 (some centres undefined),inactive,–

Structure (SMILES),Potency,"activity, negative = inhibition"
Cc1cccc(N(Cc2ccccc2)C(=O)c2ccccc2F)c1,inactive,–
CC(NC(=O)COC(=O)c1ccc(Cl)cc1O)c1ccc(F)cc1 (centres undefined),inactive,–
CCOC(=O)Cc1csc(NC(=O)COc2ccc3c(C)cc(=O)oc3c2)n1,44.7 µM (active),–
CC(OC(=O)Cc1ccc(F)cc1)C(=O)N1CCc2ccccc21 (centres undefined),inactive,–
CC1CCCCC1NC(=O)CSc1nnc(-c2ccncc2)n1CCCN(C)C (centres undefined),inactive,–
CC(C)CNC(=O)/C=C/C(=O)O,inactive,–
O=C(CN1CCN(C2CCS(=O)(=O)C2)CC1)N1N=C(c2ccc(Cl)cc2)CC1c1ccco1 (centres undefined),inactive,–
O=S(=O)(Nc1ccc(Oc2ncccn2)c(Cl)c1)c1ccc(F)cc1,inactive,–
Cc1ccc(CNC(=O)c2ccccc2CCc2ccccc2)cc1,inactive,–
CCCCN(CCCC)CCC(O)c1cc2c(Cl)cc(Cl)cc2c2cc(C(F)(F)F)ccc12 (centres undefined),inactive,–
COc1ccccc1Oc1ccc(N2CC(C(=O)OCC(=O)c3ccc(F)cc3)CC2=O)cc1 (centres undefined),inactive,–
O=C(CCl)Nc1ccc(Sc2ccc(NC(=O)CCl)cc2)cc1,inactive,–
CCCOC1CCCN(C(=O)c2cc(COc3cncc(Cl)c3)on2)C1 (centres undefined),inactive,–
Cc1ccc(NS(=O)(=O)c2ccc3c(c2)CC(=O)N3)cc1Cl,inactive,–
CC1(C)O[C@@H]2CC3C4C[C@H](F)C5=CC(=O)C=CC5(C)C4C(O)CC3(C)[C@]2(C(=O)CO)O1 (some centres undefined),inactive,–
COc1ccc2c3c(c(=O)oc2c1)C1O[C@](CCCCN2C(=O)c4ccccc4C2=O)(Cc2c1ccc1ccccc21)O3,–,1.5% [at 15.4 µM]
Cc1cccc(C(=O)O)c1[N+](=O)[O-],inactive,–
CCOc1ccc(NC(=O)COC(=O)C2CCC(=O)N2)c([N+](=O)[O-])c1 (centres undefined),inactive,–
CC(C)C(NC(=O)c1c(F)cccc1F)C(=O)NCc1ccncc1 (centres undefined),inactive,–
CN(C)c1ccc(N/C=C/C(=O)C(F)(F)F)cc1,25.1 µM (active),–
Cn1c2c(c(=O)n(C)c1=O)C(c1cccc(F)c1)C(C#N)=C(N)O2 (centres undefined),inactive,–
Cc1cc(=O)oc2cc(OCC(=O)Nc3nnc(C4CC4)s3)ccc12,inactive,–
COC(=O)c1sc2[nH]c(=S)n(N)c(=O)c2c1C,inactive,–
Cc1cc(S(=O)(=O)NCC(C)C)ccc1OCC(=O)NC1CC1,inactive,–

# — PubChem BioAssay AID504842 (National Center for Advancing Translational Sciences (NCATS), 2011)
